# Records with an inconclusive call do not appear. Entries that show only a call come without a potency. The source made the active and inactive calls. Calls follow the shape of the dose curve; as a rule, active = well fitted curve in the direction sought with a large enough effect; inconclusive = small, poorly fitted or top-dose-only effect, or effect the other way, or another doubt; inactive = no such curve, though single readings can be large or run the other way.
# Assay: Cell Viability Secondary Assay to Characterize qHTS Inhibitors of the Interaction of Thyroid Hormone Receptor and Steroid Receptor Coregulator 2
# Details: cell viability counter-screen, qHTS titration; series mostly up to 29.9 µM
# Procedure, shortened: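 ATP-based luminescence (CellTiter-Glo) measured viability after 16 h, 37 C compound exposure alongside T3 at 100nM final. Cells: TRbeta- and TRE-luciferase-expressing human WRO thyroid carcinoma line, in phenol-red-free, charcoal-treated serum medium.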
row,Compound,Potency
1,CN(CCO)c1nc(N)c2c(N)nc3c(c2c1C#N)CC(=O)N3C1CCCC1,inactive
2,Cn1cc(/C=C2\SC(=S)N(NC(=O)c3ccccc3)C2=O)c2ccccc21,inactive
3,CN1c2ccccc2C(C)(C)C12C=Nc1c(cc(N3CCOCC3)c3ccccc13)O2 (configuration not stated),inactive
4,Oc1ccc2ccccc2c1C=NC12CN3CCN(CN(C3)C1)C2,inactive
5,Cn1c(CCN2CCCCC2)nc2cc(NS(=O)(=O)c3ccc(Cl)cc3)ccc21,inactive
6,O=C(O)/C=C/C(=O)Nc1ccc(OC(F)(F)F)cc1Br,inactive
7,Cc1nnc(SCC(=O)Nc2ccc(N(C)C)cc2)[nH]c1=O,inactive
8,Cc1ccc(OC(=S)Nc2ccc(O)cc2)cc1,inactive
9,O=C(/C=C/c1ccco1)NC(=S)Nc1cc(C(F)(F)F)ccc1N1CCOCC1,inactive
10,O=C(O)[C@H]1CN(CCCP(=O)(O)O)CCN1,inactive
11,CCC(NC(=O)Nc1ccc(O)cc1)(C(F)(F)F)C(F)(F)F,inactive
12,COc1ccc(-c2nc(CS(=O)CC(=O)NCc3ccccn3)c(C)o2)cc1 (configuration not stated),inactive
13,O=C(O)/C=C/C(=O)Nc1ccc(SC(F)(F)C(F)(F)C(F)(F)F)cc1,inactive
14,Cc1cccc(S(=O)(=O)c2cn(Cc3ccccc3)c3cc(N4CCC(C)CC4)c(F)cc3c2=O)c1,inactive
15,C/C(=C\C(=O)c1ccccc1)Nc1ccc(O)cc1,inactive
16,CCOc1ccc(C2=Cc3cc(OC)c(OC)cc3C(=C(Cl)Cl)O2)cc1,inactive
17,COc1cc(C(c2c(C)[nH][nH]c2=O)c2c(C)[nH][nH]c2=O)ccc1OC(=O)c1ccccc1OC,inactive

# Source: PubChem BioAssay AID1568 (National Center for Advancing Translational Sciences (NCATS), 2009)
